PubChem BioAssay (NCI)
About 79,000 compounds went through this panel and 15% of them were active in at least one assay; those are over-represented in the sample as a whole. Unmarked numbers belong to inactive results. The source made the active and inactive calls. No stated cut-off is given here; in the data, active means growth inhibition above about 70%; inactive means the rest.

Assay: NCI Yeast Anticancer Drug Screen. Data for the rad14 strain (AID 159);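 further: 0% = growth of vehicle-treated control cultures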
Conditions: S. cerevisiae rad14 strain growth inhibition, stronger effect = higher value
Method: Growth inhibition of yeast strains with defined genetic alterations is measured as a screen for potential anti-cancer activity. Selected strains with alterations in DNA damage repair or cell cycle control were exposed to compounds and growth inhibition was measured relative to vehicle treated controls. The strain used in this assay is rad14

| Compound | growth inhibition (at 1.2 µM) | growth inhibition (at 3.7 µM) | growth inhibition (at 11.0 µM) | growth inhibition (at 33.0 µM) | growth inhibition (at 100.0 µM) |
| --- | --- | --- | --- | --- | --- |
| O=C1CSC(c2ccccc2)N1c1ccc(-c2ccc(-n3c(-c4ccccc4)nc4ccccc4c3=O)cc2)cc1 (stereo not given) | 1% | 7% | 14% | 36% | 44% |
| Clc1nc(Cl)nc(Nc2cccc3ccccc23)n1 | -4% | 15% | 48% | 95% (active) | 98% (active) |
| S=C1C(=Nc2ccccc2)N(c2ccccc2)/C(=N\c2ccccn2)N1c1ccccc1 | -4% | -2% | 36% | 99% (active) | 95% (active) |
| CC(=O)N1C=Cc2c(c(C)c3c([nH]c4ccccc43)c2C)C1 | 7% | 32% | 79% (active) | 90% (active) | 94% (active) |
| Cc1cc(OCc2nc(N)nc(N)c2-c2ccc(Cl)c(Cl)c2)ccc1[N+](=O)[O-] | -1% | 8% | 3% | 3% | 3% |
| Cc1ccc([N+](=O)[O-])c2c(NCCC[N+](C)(C)[O-])c3ccccc3nc12 | 11% | 15% | 43% | 91% (active) | 96% (active) |
| N#[N+]c1c([O-])c2ccccc2c2ccccc12 | 3% | 17% | 25% | 80% (active) | 97% (active) |
| Cc1c(Cl)c(C)c(Cl)c(O)c1Cl | 5% | 6% | 11% | 95% (active) | 99% (active) |
